Test results as given in PubChem BioAssay (NCATS).
Values joined by “and” are separate entries in the source; they are usually repeats but may differ in a detail not shown here. Equal values may be shown once. Inconclusive results are not listed. Values without a mark were called inactive. Active and inactive are the calls of the source. The call rests on the fitted dose curve; in most records, active means well fitted curve in the direction sought with a large enough effect; inconclusive means small, poorly fitted or top-dose-only effect, or another doubt; inactive means no such curve, though single readings can be large; an effect the other way counts as inactive or inconclusive.

What was measured:
[1] = Viability qHTS for spleen associated tyrosine kinase inhibitor (SYKi) naive MV4-11 cells (AID 1963823); settings: MV4-11 AML viability, CellTiter-Glo luminescence, 72 h; series mostly up to 45 µM; further: nearly all actives have a fitted effect of over 40% in size
Method in brief: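 In this viability screen, compounds acted on SYK inhibitor naive MV4-11 cells for three days (72 hr, 37 C). Remaining viable cells were measured by CellTiter-Glo luminescence following a 10 min room-temperature development.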

[2] = Viability qHTS for spleen associated tyrosine kinase inhibitor (SYKi) drug resistant MV4-11 cells (AID 1963824); settings: SYKi-resistant MV4-11 viability, CellTiter-Glo, 72 h; series mostly up to 45 µM; further: nearly all actives have a fitted effect of over 35% in size
Method in brief: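 SYK-inhibitor-resistant MV4-11 AML cells were seeded at 500 per well onto compound and cultured 72 hours (37 °C, 5% CO2). CellTiter-Glo was then added, and after 10 min at room temperature, luminescence gave viability.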

[3] = Quantitative highthroughput screen to assess conditional lethalithy of NOMO1 cells grown in RPMI1640 with untreated serum (RPMI+s) (AID 1963876); settings: NOMO1 AML cells in RPMI+serum, CellTiter-Glo viability, 48 h; series mostly up to 45.8 µM; further: nearly all actives have a fitted effect of over 35% in size;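 on Viability: 100% = DMSO wells and 0% = empty wells without cells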
Method in brief: (§1)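 Each medium arm—HPLM with 10% dialyzed FBS, or RPMI1640 with 5 mM glucose and 10% untreated or dialyzed FBS—was screened against an 11-point, 3-fold compound titration for 48 h at 37 °C, with CellTiter-Glo luminescence as endpoint.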

[4] = Quantitative highthroughput screen to assess conditional lethalithy of NOMO1 cells grown in RPMI1640 with dialyzed fetal bovine serum (RPMI+ds) (AID 1963877); settings: NOMO1 in RPMI+dialyzed FBS viability, ATP luminescence, 48 h; series mostly up to 45.8 µM; further: nearly all actives have a fitted effect of over 30% in size;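 on Viability: 100% = DMSO control wells and 0% = empty wells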
Method in brief: as §1

[5] = Quantitative highthroughput screen to assess conditional lethalithy of NOMO1 cells grown in Human Plasma-Like Medium with dialyzed fetal bovine serum (HPLM+ds) (AID 1963878); settings: NOMO1 AML cells in HPLM+ds, CellTiter-Glo viability, 48 h; series mostly up to 45.8 µM; further: nearly all actives have a fitted effect of over 35% in size;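 on Viability: 100% = DMSO wells and 0% = empty wells on each plate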
Method in brief: as §1

[6] = Quantitative highthroughput screen to assess conditional lethalithy of P12 Ichikawa cells grown in RPMI1640 with dialyzed fetal bovine serum (RPMI+ds) (AID 1963880); settings: ATP luminescence, 48 h; Potency: P12-Ichikawa viability; series mostly up to 45.8 µM; further: nearly all actives have a fitted effect of over 35% in size;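 on Viability: 100% = DMSO wells and 0% = empty wells on each plate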
Method in brief: as §1

[7] = Quantitative highthroughput screen to assess conditional lethalithy of P12 Ichikawa cells grown in RPMI1640 with untreated serum (RPMI+s) (AID 1963881); settings: ATP luminescence, 48 h; Potency: viability; series mostly up to 45.8 µM; further: nearly all actives have a fitted effect of over 35% in size;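 on Viability: 100% = DMSO wells and 0% = empty wells without cells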
Method in brief: as §1

[8] = Quantitative highthroughput screen to assess conditional lethalithy of SEM cells grown in Human Plasma-Like Medium with dialyzed fetal bovine serum (HPLM+ds) (AID 1963882); settings: SEM B-ALL cells in HPLM+ds, CellTiter-Glo viability, 48 h; series mostly up to 45.8 µM; further: nearly all actives have a fitted effect of over 35% in size
Method in brief: as §1

[9] = Quantitative highthroughput screen to assess conditional lethalithy of SEM cells grown in RPMI1640 with unreated serum (RPMI+s) (AID 1963883); settings: SEM B-ALL cells, CellTiter-Glo viability, 48 h; series mostly up to 45.8 µM; further: nearly all actives have a fitted effect of over 35% in size;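 on Viability: 100% = DMSO wells and 0% = empty wells without cells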
Method in brief: as §1

[10] = Quantitative highthroughput screen to assess conditional lethalithy of SEM cells grown in RPMI1640 with dialyzed fetal bovine serum (RPMI+ds) (AID 1963884); settings: SEM B-ALL cells, RPMI+dialyzed FBS, CellTiter-Glo viability, 48 h; series mostly up to 45.8 µM; further: nearly all actives have a fitted effect of over 35% in size;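 on Viability: 100% = DMSO control wells and 0% = empty wells without cells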
Method in brief: as §1

[11] = Cellular viability qHTS for adrenocortical cancer (ACC) cell line SW-13 (AID 1963989); settings: SW-13 ACC cells viability, CellTiter-Glo, 48 h; activity (max response): hits give low values; further: nearly all actives have a fitted effect of over 65% in size;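 on activity (max response): cells grown in serum-free medium with ITS supplement; on the % scale 0 is the no-effect control and ±100 the full control effect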
Method in brief: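 SW-13 cells in ITS-supplemented serum-free DMEM were plated overnight, then exposed for 48 h at 37C to compound titrations (up to 46 uM final). Viability was read by CellTiter-Glo luminescence; four-parameter logistic fits gave IC50 and efficacy.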

[12] = Cellular viability qHTS for adrenocortical cancer (ACC) cell line NCI-H295R (AID 1963990); settings: CellTiter-Glo ATP luminescence, 48 h; series mostly up to 46.1 µM; further: nearly all actives have a fitted effect of over 60% in size
Method in brief: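 Luminescent ATP read-out (CellTiter-Glo, 20 min RT) after 48 h drug exposure of NCI-H295R cells; a titration up to 46 uM final. Data normalized to doxorubicin (100% inhibition) and DMSO (0%); 4-parameter fit gives IC50, max response.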

[13] = Quantitative highthroughput screen to assess conditional lethalithy of P12 Ichikawa cells grown in Human Plasma-Like Medium with dialyzed fetal bovine serum (HPLM+ds) (AID 1963879); settings: ATP luminescence, 48 h; Potency: viability; series mostly up to 45.8 µM; further: nearly all actives have a fitted effect of over 35% in size
Method in brief: as §1
Potency means the concentration at half of the fitted maximal effect.

Compound | Potency [1] | Potency [2] | Potency [3] | Potency [4] | Potency [5] | Potency [6] | Potency [7] | Potency [8] | Potency [9] | Potency [10] | activity (max response) [11] [%] | Potency [12] | Potency [11] | Potency [13]
CC(=O)NC(C)c1ccc(Oc2ccc(OC(C)C)cc2)cc1 (centres undefined) | 10.8 µM (active) | 10.8 µM (active) | inactive | inactive | inactive | inactive | inactive | inactive | inactive | inactive | – | – | – | –
Fc1ccc(CNc2ncnc3ccc(F)cc23)cc1 | 2.06 µM (active) | 1.84 µM (active) | inactive | inactive | inactive | – | – | inactive | inactive | inactive | – | – | – | –
CNC(=O)[C@H](Cc1ccccc1)NC(=O)[C@H](CC(C)C)[C@H](CSc1cccs1)C(=O)NO | 5.25 µM (active) | 2.95 µM (active) | inactive | inactive | inactive | 11.8 µM (active) | 9.35 µM (active) | 16.6 µM (active) | – | 14.8 µM (active) | -14.2 | inactive | – | –
C=CC(=O)N1CCc2ccc(-n3c(=O)ccc4cnc5ccc(-c6cnn(C)c6)cc5c43)cc21 | 0.632 µM (active) | 0.091 µM (active) | 7.43 µM (active) | 4.69 µM (active) | 3.72 µM (active) | 7.43 µM (active) | 7.43 µM (active) | – | 3.32 µM (active) | 3.32 µM (active) | – | 0.506 µM (active) | 3.58 µM (active) | –
COc1cc2ncnc(Nc3cccc(Br)c3)c2cc1OC | 4.68 µM (active) | 6.51 µM (active) and 5.25 µM (active) | inactive | inactive | inactive | inactive | inactive | inactive | inactive | – | – | inactive | – | –
CN(C)S(=O)(=O)c1ccc2c(c1)C(=Cc1cc3c([nH]1)CCCC3)C(=O)N2 | 0.833 µM (active) | 1.66 µM (active) | inactive | inactive | inactive | inactive | inactive | inactive | inactive | – | -10.1 | – | – | –
C=CC(=O)Nc1ccc2ncnc(Nc3ccc(OCc4cccc(F)c4)c(Cl)c3)c2c1 | 5.8 µM (active) and 5.9 µM (active) | 2.31 µM (active) and 4.68 µM (active) | 2.64 µM (active) | 3.32 µM (active) | 2.35 µM (active) | 7.43 µM (active) | 7.43 µM (active) | 7.43 µM (active) | 7.43 µM (active) | 8.33 µM (active) | – | 6.31 µM (active) | 0.631 µM (active) | –
OC[C@H](Cc1ccccc1)Nc1nc(Oc2ccc3c(c2)CCC3)nc2c1ncn2Cc1ccc(-c2ccccc2)cc1 | 13.2 µM (active) | 10.5 µM (active) | inactive | inactive | inactive | – | inactive | – | inactive | – | -12.9 | – | – | –
O=C1N(c2ccccc2)c2ccccc2C1(Cc1ccncc1)Cc1ccncc1 | inactive | inactive | inactive | inactive | inactive | – | – | inactive | – | – | – | inactive | – | inactive
O=C(Nc1ccccc1Br)N[C@@H]1CCN(c2ccc(C(F)(F)F)cn2)C1 | 14.8 µM (active) | 23.5 µM (active) | inactive | inactive | inactive | inactive | – | inactive | inactive | inactive | – | inactive | – | –
Nc1ccccc1NC(=O)c1ccc(CNC(=O)OCc2cccnc2)cc1 | 651 nM (active) and 742 nM (active) | 366 nM (active) and 468 nM (active) | 2.64 µM (active) | 1.66 µM (active) | 1.32 µM (active) | 2.35 µM (active) | 2.64 µM (active) | 0.833 µM (active) | 0.743 µM (active) | 0.743 µM (active) | – | 2 µM (active) | 11.2 µM (active) | –
CC(C)(C)C(=O)OCOP(=O)(COCCn1cnc2c(N)ncnc21)OCOC(=O)C(C)(C)C | 944 nM (active) and 372 nM (active) | 944 nM (active) and 411 nM (active) | 0.235 µM (active) | 0.418 µM (active) | 1.18 µM (active) | – | – | 0.469 µM (active) | 0.105 µM (active) | 0.105 µM (active) | – | 18.4 µM (active) and 12.6 µM (active) | – | 526 nM (active)
NC(=O)Cc1cccc(C(=O)c2ccccc2)c1N | inactive | inactive | inactive | inactive | inactive | inactive | inactive | – | – | – | 0.0063 | – | – | –
O=C(O)c1ccc2c(c1)nc(Nc1cccc(Cl)c1)c1ccncc12 | 1.84 µM (active) and 1.32 µM (active) | 1.64 µM (active) and 1.66 µM (active) | 5.9 µM (active) | 7.43 µM (active) | 4.69 µM (active) | 5.9 µM (active) | 4.69 µM (active) | – | – | – | – | 2.51 µM (active) | 3.55 µM (active) | –
O=C(O)c1ccc(-c2c[nH]c3ncc(-c4ccccc4)cc23)cc1C1CCCC1 | 1.18 µM (active) | 651 nM (active) and 2.35 µM (active) | inactive | inactive | inactive | 6.62 µM (active) | – | – | – | – | – | inactive | – | –
